The text below walks through data of ChEMBL document CHEMBL4296182, “CO-ADD screening of NIH NCI Diversity Set V”.

The test system of one assay is Staphylococcus aureus. The experiment in a line: Antibacterial activity against Staphylococcus aureus MRSA ATCC 43300 (CO-ADD:GP_020); MIC in CAMBH media using NBS plates, by Resazurin F(560/590). To be noted: Concentration 20 uM, ASSAY_TEST Inhibition of Bacterial Growth, detection method Resazurin, Fluorescence (ex560/em590), MEDIA CAMHB, plate type 384well, CORNING #3640, time 18 hr. Format: functional.

The next assay has as its system Acinetobacter baumannii. Put plainly: Antibacterial activity against Acinetobacter baumannii ATCC 19606 (CO-ADD:GN_034); MIC in CAMBH media using NBS plates, by Resazurin F(560/590). It is filed as functional. As to conditions: Concentration 20 uM, ASSAY_TEST Inhibition of Bacterial Growth, detection method Resazurin, Fluorescence (ex560/em590), MEDIA CAMHB, plate type 384well, CORNING #3640, time 18 hr.

The test system of a further assay is Escherichia coli. Put plainly: Antibacterial activity against Escherichia coli ATCC 25922 (CO-ADD:GN_001); MIC in CAMBH media using NBS plates, by Resazurin F(560/590). As to conditions: Concentration 20 uM, ASSAY_TEST Inhibition of Bacterial Growth, detection method Resazurin, Fluorescence (ex560/em590), MEDIA CAMHB, plate type 384well, CORNING #3640, time 18 hr. Format: functional.

The next assay deals with Klebsiella pneumoniae. To be noted: Concentration 20 uM; ASSAY_TEST Inhibition of Bacterial Growth; detection method Absorption (OD600); MEDIA CAMHB; plate type 384well; NBS; CORNING #3640; time 18 hr.
In another assay the test system is Candida albicans. As to conditions: 20 µM.
Another assay relates to Cryptococcus neoformans. To be noted: Concentration 20 uM; ASSAY_TEST Inhibition of Fungal Growth; detection method Resazurin; Absorption (OD600-OD570); plate type 384well; NBS; CORNING #3640.

For part of these data: Measured potencies and affinities stand elsewhere.

Take `O=C1NC(=S)S/C1=C\c1ccccc1C(=O)O`: the Inhibition in the assay with Staphylococcus aureus was -3.3%; in the assay on Acinetobacter baumannii it was -13.4%; with Escherichia coli it was 1.72%; in the assay on Klebsiella pneumoniae, 11.85%; with Candida albicans it was 14.4%; in the assay on Cryptococcus neoformans it was -5.59%.
With `Oc1ccnc2c(Cl)cccc12`, the Inhibition is 7.28% with Staphylococcus aureus; 2.93% with Acinetobacter baumannii; -8.1% in the assay with Escherichia coli; 5.9% with Klebsiella pneumoniae; 3.54% with Candida albicans; 14.14% with Cryptococcus neoformans.
In the case of `CN(CC(=O)O)Cc1oc(CO)cc(=O)c1O`, the Inhibition in the assay with Staphylococcus aureus is 10.58%; in the assay on Acinetobacter baumannii, -10.6%; in the assay with Escherichia coli it was 6.09%; with Klebsiella pneumoniae it was 19.22%; with Candida albicans, 0.31%; with Cryptococcus neoformans, -9.52%.
For `O=C(O)/C=C/C(=O)N1Cc2cc3ccccc3nc2C1`, the Inhibition was 3.21% in the assay on Staphylococcus aureus; -0.11% with Acinetobacter baumannii; -4.23% with Escherichia coli; 9.8% with Klebsiella pneumoniae; 1.99% in the assay with Candida albicans; -3.38% in the assay on Cryptococcus neoformans.
On to `C#CC1(N2CCCCC2)CCCCC1`, for which the Inhibition is 17.84% in the assay with Staphylococcus aureus; -17.5% with Acinetobacter baumannii; 12.63% in the assay with Escherichia coli; -1.14% in the assay with Klebsiella pneumoniae; -1.65% in the assay on Candida albicans; -12.88% in the assay on Cryptococcus neoformans.
On to `O=C(NC(=S)Nc1ccccn1)c1ccccc1`, for which the Inhibition was -7.14% with Staphylococcus aureus; -16.09% in the assay on Acinetobacter baumannii; 5.5% with Escherichia coli; 8.04% in the assay with Klebsiella pneumoniae; 10.1% in the assay with Candida albicans; -15.94% with Cryptococcus neoformans.
Consider `N#C/C(=C\c1cccnc1)c1ccc(Br)cc1`, for which the Inhibition is -11.66% in the assay on Staphylococcus aureus; -1.77% in the assay on Acinetobacter baumannii; -11.06% in the assay with Escherichia coli; 8.56% with Klebsiella pneumoniae; 35.8% in the assay with Candida albicans; -4.26% in the assay with Cryptococcus neoformans.
For the molecule `COc1cc(NC(C)=O)c2ncccc2c1NC(C)=O`, the Inhibition in the assay with Staphylococcus aureus was 3.21%; in the assay on Acinetobacter baumannii it was 8.89%; in the assay with Escherichia coli, -13.22%; with Klebsiella pneumoniae, 18.39%; in the assay on Candida albicans, 5.47%; in the assay on Cryptococcus neoformans it was 12.48%.
With `COc1cccc(/C=C/c2nccc3ccccc23)c1OC`, the Inhibition in the assay on Staphylococcus aureus was 13.01%; in the assay on Acinetobacter baumannii, 1.37%; in the assay on Escherichia coli, 11.96%; in the assay on Klebsiella pneumoniae, 0.37%; in the assay on Candida albicans, 0.68%; with Cryptococcus neoformans, -13.37%.
On to `COc1ccc(-c2cc3ccccc3[nH]2)cc1`, for which the Inhibition with Staphylococcus aureus is 28.13%; with Acinetobacter baumannii, -0.84%; with Escherichia coli it was 12.2%; in the assay with Klebsiella pneumoniae, 0.29%; in the assay with Candida albicans, -0.93%; with Cryptococcus neoformans, -13.44%.
On to `N#Cc1ncc(Cl)c2ccccc12`, for which the Inhibition was -8.29% with Staphylococcus aureus; -4.37% in the assay on Acinetobacter baumannii; -2.85% in the assay with Escherichia coli; 7.91% in the assay on Klebsiella pneumoniae; 0.23% with Candida albicans; -7.62% with Cryptococcus neoformans.
As to `O=c1n(CC2CO2)c(=O)n(CC2CO2)c(=O)n1CC1CO1` (stereo not given) [TEROXIRONE], the Inhibition was 0.12% in the assay with Staphylococcus aureus; -10.62% in the assay on Acinetobacter baumannii; 4.44% in the assay with Escherichia coli; 8.68% in the assay with Klebsiella pneumoniae; 3.23% in the assay on Candida albicans; -12.57% in the assay on Cryptococcus neoformans.
For `NNC(=O)CNc1cccc(Br)c1`, the Inhibition is 11.03% in the assay with Staphylococcus aureus; 1.39% in the assay on Acinetobacter baumannii; 7.55% in the assay with Escherichia coli; 8.17% in the assay with Klebsiella pneumoniae; 1.56% with Candida albicans; -4.46% in the assay with Cryptococcus neoformans.
For `Cc1c(Cl)ccc2c(C(=O)O)cc(-c3ccccc3)nc12`, the Inhibition in the assay with Staphylococcus aureus was -8.14%; in the assay with Acinetobacter baumannii it was 11.6%; in the assay on Escherichia coli, 2.11%; in the assay on Klebsiella pneumoniae, 26.83%; in the assay on Candida albicans, 2.48%; in the assay with Cryptococcus neoformans, 13.39%.
For `O=C1c2cccc(Oc3ccccc3)c2C(=O)c2cccc(Oc3ccccc3)c21`, the Inhibition was 12.36% in the assay with Staphylococcus aureus; 6.18% with Acinetobacter baumannii; -1.53% in the assay on Escherichia coli; 10.6% with Klebsiella pneumoniae; 2.19% in the assay on Candida albicans; -5.27% in the assay with Cryptococcus neoformans.
Regarding `CC1=CC(C)(C)Nc2ccc(Cc3ccc4c(c3)C(C)=CC(C)(C)N4)cc21`, the Inhibition with Staphylococcus aureus is 2.44%; in the assay with Acinetobacter baumannii, 4.53%; in the assay with Escherichia coli, -20.49%; in the assay with Klebsiella pneumoniae, -0.68%; in the assay on Candida albicans it was 14.9%; with Cryptococcus neoformans it was 28.4%.
As to `Cc1ccccc1OCC(O)CN1CCN(c2ccc(Cl)cc2)CC1` (stereo not given), the Inhibition with Staphylococcus aureus was 16.79%; with Acinetobacter baumannii, 7.24%; in the assay on Escherichia coli, 2.66%; with Klebsiella pneumoniae it was 7.5%; in the assay with Candida albicans, 0.11%; in the assay with Cryptococcus neoformans it was -12.08%.
On to `Cn1c(SCc2ccccn2)nc2c1c(=O)[nH]c(=O)n2C`, for which the Inhibition with Staphylococcus aureus was 7.99%; with Acinetobacter baumannii, -7.81%; in the assay with Escherichia coli, 13.96%; in the assay on Klebsiella pneumoniae it was 9.58%; in the assay with Candida albicans it was 0.41%; in the assay with Cryptococcus neoformans, -8.81%.
With `NC(=S)N/N=C/c1cc(-c2cccc(N)c2)ccn1`, the Inhibition with Staphylococcus aureus is -5.52%; with Acinetobacter baumannii it was 27.53%; in the assay on Escherichia coli, 11.56%; in the assay with Klebsiella pneumoniae it was 45.35%; with Candida albicans it was 1.87%; in the assay on Cryptococcus neoformans, -12.06%.
In the case of `c1ccc(-n2nnnc2-c2cccc3ccccc23)cc1`, the Inhibition with Staphylococcus aureus was 11.74%; in the assay with Acinetobacter baumannii it was 8.55%; in the assay with Escherichia coli, -5.59%; in the assay on Klebsiella pneumoniae, 3.86%; in the assay with Candida albicans, 8.07%; in the assay with Cryptococcus neoformans, -9.54%.
For the molecule `O=C1CCCc2cc3c(cc21)CC1(C3)Cc2cc3c(cc2C1)C(=O)CCC3`, the Inhibition in the assay on Staphylococcus aureus is 15.97%; in the assay on Acinetobacter baumannii it was -9.78%; with Escherichia coli, 9.88%; with Klebsiella pneumoniae, 10.84%; with Candida albicans, 3.32%; with Cryptococcus neoformans it was -3.34%.
In the case of `O=C(O)/C=C/C(=O)Nc1cccc2cccnc12`, the Inhibition with Staphylococcus aureus is 36.64%; in the assay with Acinetobacter baumannii, -0.12%; in the assay on Escherichia coli it was 28.31%; with Klebsiella pneumoniae it was 7.62%; with Candida albicans, 8.39%; in the assay with Cryptococcus neoformans it was 9.5%.
For the molecule `COCCn1c2nc(=O)n(-c3ccccc3)c(=O)c-2nc2ccccc21`, the Inhibition was 12.62% in the assay with Staphylococcus aureus; -2.61% in the assay on Acinetobacter baumannii; 6.79% with Escherichia coli; 23.4% in the assay with Klebsiella pneumoniae; 1.39% in the assay with Candida albicans; 4.88% with Cryptococcus neoformans.
Turning to `Nc1ccccc1C(=O)Nc1ccc(Cl)cc1Cl`, the Inhibition with Staphylococcus aureus is 13.76%; in the assay on Acinetobacter baumannii, -19.7%; in the assay with Escherichia coli it was 13.8%; in the assay with Klebsiella pneumoniae, 0.81%; in the assay on Candida albicans it was 3.17%; with Cryptococcus neoformans it was -17.52%.
For `COc1c(/C=N/NC(N)=O)c(OC)c(OC)c2c1CCO2`, the Inhibition in the assay on Staphylococcus aureus was 5.41%; in the assay with Acinetobacter baumannii it was 0.63%; in the assay on Escherichia coli, -9.64%; in the assay with Klebsiella pneumoniae it was 15.41%; in the assay with Candida albicans it was 4.39%; with Cryptococcus neoformans it was 14.65%.
